Compound activity: PubChem BioAssay, National Center for Advancing Translational Sciences (NCATS)
Sm TGR inh – blocks Schistosoma mansoni thioredoxin glutathione reductase; 3% of 360,000 active; Potency, µM (highest dose often 114 µM), inactives show at the top dose activity change, negative = inhibition, usual class: inhibitors; Q962Y6; AID 485364; purified TGR, DTNB reduction, TNB absorbance 405 nm; note: potency is the fitted concentration of half-maximal effect; nearly all actives have a fitted effect of over 60% in size
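Kinetic colorimetric format: TGR-catalysed, NADPH-driven DTNB reduction monitored via TNB absorbance. Enzyme dispensed at 20 nM; compound exposure 15 min at room temperature before reaction start.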
HCMV inh – human cytomegalovirus inhibition; HFF cells, HCMV-luciferase reporter, 72 h; hits give low values; activity change, negative = inhibition, % at 57.5 µM; 4.5% of 410,000 active; AID 1259415; in the data active = activity change below about -60%; inconclusive = no clear call, values can overlap the other calls; inactive = above about -39%
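Human foreskin fibroblasts infected with luciferase-reporter HCMV at MOI 1 PFU/cell, compounds at two doses. Luciferase measured 72 h post infection; normalized to buffer-only basal and Salinomycin (10uM) controls.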
VACV mCherry inh – vaccinia inhibition (mCherry reporter). 0.63% of 310,000 active. Potency, µM (doses to about 36.5 µM), inactives show at the top dose activity change, negative = inhibition, actives largely listed as inhibitors. AID 720579. Vaccinia virus mCherry reporter infection, fluorescence; calls by dose curve; tested in A549 cells; note: potency is the fitted concentration of half-maximal effect; nearly all actives have a fitted effect of over 35% in size
Vaccinia Venus – vaccinia inhibition (Venus reporter). Vaccinia virus Venus reporter expression, fluorescence. 0.46% of 330,000 active. Potency, µM (titrated, usually from 36.5 µM), without a hit: at the highest dose activity change, negative = inhibition, hits mostly inhibitors. AID 720580; calls by dose curve; tested in A549 cells; note: potency is the fitted concentration of half-maximal effect; nearly all actives have a fitted effect of over 30% in size
FMDV antiviral – blocks foot and mouth disease virus; FMDV antiviral cell-based qHTS; AID 1159524; Potency, µM (highest dose often 57.9 µM), without a hit: top-dose activity change, negative = inhibition, usual class: inhibitors; 1.2% of 410,000 active; calls by dose curve; tested in HEK293T cells; note: read-out not given here; potency is the fitted concentration of half-maximal effect; nearly all actives have a fitted effect of over 45% in size
HCV inh – HCV inhibition | Huh7.5.1 HCVcc-Cre infection, luciferase reporter, 44 h | Potency, µM (series often up to 41.8 µM), without a hit: top-dose activity change, negative = inhibition, actives largely listed as inhibitors | 3.4% of 340,000 active | AID 651820; note: potency is the fitted concentration of half-maximal effect
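Infectious HCVcc-Cre (~0.5 moi) was added to cells just after compound, with cells seeded 4 h earlier at 1,000 per well. Luciferase activity after 44 h culture reported infection; substrate was incubated 15 min at room temperature before reading.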
* marks the source's active call; other numbers are inactive results; i = inactive; ? = inconclusive; · = no result shown; + = active, no number; ! = not active in a repeat; [ ] = another dose, or the depositor's remark. An excerpt weighted towards active compounds, which were near 9.3% of everything screened. Unless noted, calls come from the whole dose curve; as a rule, active = well fitted curve in the direction sought with a large enough effect; inconclusive = small, poorly fitted or top-dose-only effect, or another doubt; inactive = no such curve, though single readings can be large; an effect the other way counts as inactive or inconclusive. % is set by controls: 0 for no effect and ±100 for the full control effect.

SMILES	Sm TGR inh	HCMV inh	VACV mCherry inh	Vaccinia Venus	FMDV antiviral	HCV inh
Cc1ccc(-c2cc3nccc(-c4cc([N+](=O)[O-])ccc4O)n3n2)cc1	-2%	-63*	-21%	-11%	-11%	·
Cc1ccc(N2C(=O)c3ccc(C(=O)N4CCN(c5cccc(C)c5C)CC4)cc3C2=O)cc1	3%	13	·	·	-10%	7%
COc1ccc(CCN2CC34C=CC(O3)C(C(=O)NCc3ccccc3)C4C2=O)cc1OC (configuration not stated)	10%	22	-16%	-1%	7%	15%
CC1CCN(S(=O)(=O)c2ccc(NC(=O)CN3CCCCCC3)cc2)CC1	-8%	?	?	-25%	-10%	?
CNS(=O)(=O)c1cc(-c2nnc(Nc3cc(C)ccc3C)c3ccccc23)ccc1C	1%	-78*	-22%	-14%	9%	·
Cc1cc(C)cc(NS(=O)(=O)c2ccc(NC(=S)NC(=O)c3ccc(Br)o3)cc2)c1	-18%	-76*	·	?	0%	?
N#Cc1ccc(NS(=O)(=O)c2ccc(-c3cnc(C4CC4)o3)cc2)cc1	6%	-7	-10%	-9%	39%	·
O=C1CC(SCc2nc3ccccc3[nH]2)C(=O)N1c1ccc(F)c(Cl)c1 (configuration not stated)	40µM*	-9	·	·	-3%	14%
O=C(O)CCC(=O)c1ccc2c(c1)OCCO2	-16%	-15	10%	10%	-7%	15%
COC(=O)C1=C(c2ccc(-c3ccccc3)c(F)c2)C[C@@H]2CC[C@H]1N2C(=O)N1CCCCC1	0%	-75*	?	?	?	?
CN(C)S(=O)(=O)c1ccc(/C(O)=C2/C(=O)C(=O)N(CCCN3CCOCC3)C2c2ccncc2)cc1 (configuration not stated)	·	9	-21%	-11%	-6%	10%
COCCCn1c(SCc2ccc(OC)cc2)nc2cc(OC)c(OC)cc2c1=N	-19%	0	·	·	-16%	?
Cc1cccn2c(=O)c3cc(C(=O)NC4CCCCC4)c(=N)n(Cc4ccccc4)c3nc12	2.8µM*	-61*	i	-8%	-21%	6%
Cc1onc(-c2c(F)cccc2Cl)c1-c1nnc(-c2ccc(C(F)(F)F)cc2)o1	3%	?	?	17%	?	-42%
Cc1ccc2nc(CSc3nnc(-c4ccco4)n3-c3ccccc3)cc(=O)n2c1	·	-105*	·	·	-2%	-1%
Cc1cccc(OCC(=O)Nc2ccc3c(c2)nc(CN2CCCCC2)n3C)c1	9%	?	-9%	-31%	13µM*	?
Cc1nc2ccccc2n1CCc1nc2c3ccccc3nc(SCC(=O)Nc3cccc(C(F)(F)F)c3)n2n1	13%	-61*	-17%	?	0%	·
CNC(=O)/C(C#N)=C/c1c(N2CCN(C)CC2)nc2c(C)cccn2c1=O	-3%	16	·	·	-8%	13%
Cc1ccc([N+](=O)[O-])c2cccnc12	-35%	-4	·	·	-6%	9%
COc1cc(/C=C/c2[nH]c(=O)[nH]c(=O)c2[N+](=O)[O-])cc([N+](=O)[O-])c1O	3%	4	·	·	-19%	6%
Cc1ccc(C(c2sc3nc(-c4ccco4)nn3c2O)N2CCC3(CC2)OCCO3)cc1 (configuration not stated)	10%	-5	-7%	-3%	5%	·
COc1ccccc1OCc1nc(C#N)c(NCc2ccc(C)cc2)o1	-9%	2	-10%	8%	-13%	·
Cc1ccc(S(=O)(=O)N2CCCC2CNC(=O)C(=O)NCc2cccs2)cc1 (configuration not stated)	-2%	3	-14%	-27%	-5%	-1%
O=C(NCCc1ccc(F)cc1)C(=O)NCC(c1ccco1)S(=O)(=O)c1ccccc1 (configuration not stated)	-23%	?	-4%	-7%	-19%	·
COc1ccc2nc3cc(Cl)ccc3c(Nc3cc(CN4CCCC4)c(O)c(CN4CCCC4)c3)c2n1	0%	-100*	·	·	·	·
SMILES	Sm TGR inh	HCMV inh	VACV mCherry inh	Vaccinia Venus	FMDV antiviral	HCV inh
Cn1c(=O)c2c(nc3n2CC(O)CN3c2ccc(O)cc2)n(C)c1=O (configuration not stated)	20µM*	1	-5%	-5%	20%	17%
CCCCSCc1nc2ccccn2c1Br	-11%	8	i	-7%	5%	13%
CCOc1ccc(NC(=O)c2nc(S(=O)(=O)Cc3ccccc3C)ncc2Cl)cc1	·	·	14%	-21%	·	·
COc1ccc2nc(-c3ccccc3)nc(C3CCCCC3)c2c1	0%	-3	-26%	-3%	-2%	?
Cc1ccc(N(CC(=O)N/N=C/c2ccco2)S(=O)(=O)c2ccccc2)cc1	25µM*	?	-12%	-7%	15%	12%
N#C/C(=C\c1cc(O)c(O)c(O)c1)C(N)=O	13µM*	40	·	·	-12%	17%
Oc1c(Br)c(Br)c(Br)c(Br)c1Br	3.5µM*	·	-5%	-24%	-23%	-94%
CCC1CN(C(=O)N2CCC(C(=O)NCc3cccs3)CC2)c2cc(C)ccc2O1 (configuration not stated)	-2%	-17	0%	-16%	-23%	·
CN(C)CCCNc1cc(C(C)(C)C)nc2c(-c3ccc(Cl)cc3)cnn12	20%	-103*	i[7.34 µM]	-5%[7.34 µM]	1%	10µM*
Cc1ccc(-c2ccc(CCC(=O)O)n2NC(=O)c2ccco2)cc1	?	18	·	-6%	-16%	-4%
Cc1cccc(N2CCN(C(=O)C3CCN(c4ncnc5c4nc4n5CCCCC4)CC3)CC2)c1C	-9%	-77*!	-26%	?	20µM*	7.1µM*
CC1CCN(C(=O)c2ccc(S(=O)(=O)Cc3cccc(F)c3)c([N+](=O)[O-])c2)CC1	3.5µM*	-84*	-10%	-8%	?	1%
O=C1CSC(=S)N1/N=C/c1ccc(O)c(O)c1O	?	·	-10%	13%	-17%	3%
CN(C)CC(=O)N[C@@H]1CC[C@@H](CC(=O)NCCN2CCCCC2)O[C@@H]1CO	·	-100*	-9%	-11%	-18%	·
NS(=O)(=O)c1ccc(N2N=C(c3ccccc3)CC2c2ccccc2)cc1 (configuration not stated)	-9%	2	?	-23%	-27%	?
CC[C@H](CO)Oc1cc(NCc2ccc(Cl)c(Cl)c2)c2ncn(C(C)C)c2c1	·	19	-14%	-23%	-29%	11µM*
COc1nc(-c2ccc(Cl)cc2)nnc1C	·	9	-9%	7%	13%	5%
